Assay outcomes deposited in PubChem BioAssay by National Center for Advancing Translational Sciences (NCATS).
FLuc counter = counter-screen for miR-21 project: firefly luciferase inhibitors or activators | purified FLuc, Km substrates, luminescence inhibition | Potency, µM (series often up to 57.5 µM), inactives show at the top dose activity change, negative = inhibition, hits mostly inhibitors | 360,000 tested, 6.9% active | AID 588342;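 note: plate controls were vehicle for no effect and reference inhibitor for full effect; nearly all actives have a fitted effect of over 55% in size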
Target sequence (P08659 whole entry, looked up): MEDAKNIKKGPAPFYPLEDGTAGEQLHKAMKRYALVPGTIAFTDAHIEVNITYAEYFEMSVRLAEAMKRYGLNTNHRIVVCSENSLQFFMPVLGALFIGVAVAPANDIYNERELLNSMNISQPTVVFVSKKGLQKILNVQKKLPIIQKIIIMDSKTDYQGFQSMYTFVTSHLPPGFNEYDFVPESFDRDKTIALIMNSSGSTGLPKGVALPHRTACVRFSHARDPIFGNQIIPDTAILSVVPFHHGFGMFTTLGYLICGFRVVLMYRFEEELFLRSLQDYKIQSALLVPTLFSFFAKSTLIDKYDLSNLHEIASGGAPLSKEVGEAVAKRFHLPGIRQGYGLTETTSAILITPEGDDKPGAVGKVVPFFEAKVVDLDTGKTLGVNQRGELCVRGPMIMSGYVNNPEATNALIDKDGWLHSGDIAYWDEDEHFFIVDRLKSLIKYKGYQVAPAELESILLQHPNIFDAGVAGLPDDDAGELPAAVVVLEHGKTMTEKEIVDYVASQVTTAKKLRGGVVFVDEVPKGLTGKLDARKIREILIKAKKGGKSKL
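Biochemical qHTS of compounds, final roughly 60 µM downward over six points, against 10 nM purified firefly luciferase using Km concentrations of substrates (10 uM D-luciferin, 10 uM ATP) in Tris acetate pH 7.5 buffer; luminescence output.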
ELG1 genotoxic = inducers of genotoxicity in HEK293T ELG1-luciferase cells; HEK293T ELG1-luciferase reporter, luminescence, 16 h; Potency, µM (series often up to 46 µM), inactives show at the highest dose activity change, positive = activation, usual class: activators; AID 504466; 330,000 tested, 1.3% active; note: % of control where 0% means no effect; nearly all actives have a fitted effect of over 60% in size
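Genotoxicity was scored as increased ELG1-luciferase reporter signal, measured by ONE-Glo luminescence (30 min, room temperature). Compound or vehicle exposure of the HEK293T reporter cells lasted 16 hr at 37°C.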
Rab9 promoter act = Rab9 promoter activation; Potency, µM (top dose mostly 9.22 µM), for the others: top-dose activation, negative = inhibition, most hits filed as activators; Huh7 Rab9 promoter-luciferase reporter, luminescence, 24 h; 320,000 tested, 2.8% active; note: % of control where 0% means no effect; nearly all actives have a fitted effect of over 60% in size
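Steps: seed 1500 Huh7 Rab9-luc cells per well, rest 2 h at 37 °C; add compound in DMSO; incubate 24 h; add luciferase reagent, 10 min ambient; read luminescence.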
SMN2 splice up = SMN2 splice variant enhancement; HEK293 SMN2-luciferase splicing reporter, luminescence, 30-36 h; Potency, µM (top dose mostly 46.1 µM), inactives show at the highest dose activity change, positive = activation, most hits filed as activators; 210,000 tested, 2.8% active; note: % of control where 0% means no effect; nearly all actives have a fitted effect of over 55% in size
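HEK293 cells carry an SMN2 […]–luciferase reporter in which exon 7 inclusion puts luciferase in frame. Cells were plated 10-12 h before compound addition, then incubated 30-36 h at 37C. ONE-Glo luminescence was read; sodium butyrate at 4.5 mM final served as control.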
NPC1 promoter act = NPC1 promoter activation | Huh7 NPC1 promoter luciferase reporter, 24 h | 320,000 tested, 2.4% active | AID 485313 | Potency, µM (titrated, usually from 9.22 µM), inactives show at the top dose activation, most hits filed as activators; note: % of control where 0% means no effect; nearly all actives have a fitted effect of over 60% in size
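Stably transfected Huh7 (NPC1 promoter→luciferase), 1500 cells/well in Opti-MEM + 10% FBS, 2 h settle, then compound 24 h at 37 °C. Luminescence after 10 min with Amplite reagent.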
ELG1 DNA repair = ELG1-dependent DNA repair inhibition; HEK293T ELG1-luciferase reporter, luminescence, 16 h; DNA damage induced by 5-fluorouridine; Potency, µM (titrated, usually from 46.1 µM), inactives show top-dose activity change, negative = inhibition, actives largely listed as inhibitors; 330,000 tested, 2.3% active; AID 504467; note: % is set by controls: 0 for no effect and ±100 for the full control effect; nearly all actives have a fitted effect of over 55% in size
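In this reporter screen, reduction of luminescence relative to DMSO vehicle indicated activity. Compounds and 5-fluorouridine were added together to 2,000 cells per well, incubated for 16 hr at 37 °C, then developed with ONE-Glo.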
The depositor's hits bear a star; ? = inconclusive; · = no result shown; [ ] = another dose, or the depositor's remark. Shown are actives, neighbours in structure and some others; about 9.3% of the full set was active somewhere. Calls come from the whole dose curve; as a rule, active = well fitted curve in the direction sought with a large enough effect; inconclusive = small, poorly fitted or top-dose-only effect, or another doubt; inactive = no such curve, though single readings can be large; an effect the other way counts as inactive or inconclusive. Potency is the fitted concentration of half-maximal effect.

SMILES	FLuc counter	ELG1 genotoxic	Rab9 promoter act	SMN2 splice up	NPC1 promoter act	ELG1 DNA repair
CC12C(=O)OC(=O)C1(C)C1CCC2O1 (stereo not given)	·	·	-40%[46.1 µM]	-52%	-33%[46.1 µM]	·
COC(=O)C1=C(N)Oc2c(c(=O)oc3ccccc23)[C@]12C(=O)N(C)c1ccccc12	0%	0%	10%	7%	9%	1%
Cc1ccccc1-n1c(O)c(/C=N/NC(=O)c2ccncc2)c(=O)[nH]c1=O	-13%	0%	-6%	·	6%	-19%
C=CCc1ccc(OCCn2nnc3ccccc32)c(OC)c1	11µM*	16µM*	4µM*	·	2.8µM*	?
COc1ccc(/C=C2\Oc3cc(OC(=O)N4CCOCC4)ccc3C2=O)c(OC)c1	?	-5%	1%	·	3%	-4%
CCOc1ccc(NC(=O)c2cccn(Cc3cccc(Cl)c3)c2=O)cc1	17µM*	·	·	·	·	·
CCN1C(=O)C(=C2C=C(C)OC(C)=C2)C(=O)N(CC)C1=S	-3%	4%	-1%	9%	-4%	3%
O=C(OCC(=O)c1ccc([N+](=O)[O-])cc1)/C(=C/c1ccc(Cl)cc1)NC(=O)c1ccccc1	?	-2%	1%	10%	0%	5%
COc1ccc(C(O)c2ccccc2OP(=O)(N(C)C)N(C)C)cc1 (stereo not given)	-1%	0%	-3%	-14%	-2%	1%
CN(C)C(=O)Oc1ccc2c(c1)O/C(=C\c1cccc(Cl)c1)C2=O	27µM*	13%	?	·	?	?
O=c1cc(-c2ccc(O)c(O)c2)oc2cc(O)cc(O)c12	24µM*	?	-12%	8.9µM*	1%	?
C[C@H]1C[C@@H](C)C(=O)[C@@H]([C@H](O)CC2CC(=O)NC(=O)C2)C1	-2%	-16%	-48%	-93%[20.6 µM]	-38%	0.52µM*
CCC(CO)Nc1ccc([N+](=O)[O-])c2cccnc12 (stereo not given)	4%	0%	-4%	14%	6%	4%
O=C1/C(=C/c2ccc(F)cc2)Oc2cc(OC(=O)N3CCOCC3)ccc21	5.4µM*	4%	22%	·	27%	15%
CN(C)C(=O)Oc1cccc(NC(=O)c2ccccc2C(F)(F)F)c1	-2%	-1%	-2%	·	-1%	-4%
CCOc1ccc(NC(=O)c2ccc(NC(=O)COC(=O)Cc3ccccc3)cc2)cc1	-14%	?	?	20µM*	?	?
CN(C)C(=O)Oc1ccc2c(c1)O/C(=C\c1ccc(Cl)cc1)C2=O	?	?	4.5µM*	·	?	?
CC(=O)c1ccc(OC(=O)N(C)c2ccccc2)cc1	-18%	?	?	16µM*	?	?
COc1ccc(-c2cc(=NCC(=O)O)c3ccccc3o2)cc1	-13%	?	14%[1.84 µM]	·	24%	?
CC(C)(C)c1ccc(C(=O)NC(=S)Nn2cnnc2)cc1	19µM*	1%	23%	·	20%	?
N=C1/C(=C\c2ccc(OC(=O)c3ccccc3Cl)cc2)C(=O)N=C2SC(N3CCOCC3)=NN12	24µM*	9%	4%	·	14%	12%
CN1CCc2cc3c(c4c2C1Cc1ccccc1-4)OCO3 (stereo not given)	-1%	-6%	6.3µM*	·	9%	?
O=C(CSC1c2ccccc2-c2ccccc21)N/N=C/c1ccccc1O	-2%	-2%	-29%	-66%	-31%	3.7µM*
CCN(CC)C(=O)c1ccc(NC(=O)Nc2ccccc2F)cc1	1.5µM*	?	?	2.8µM*	0.32µM*	?
CC(=O)Nc1ccccc1C(=O)OCC(=O)Nc1ncccn1	-1%	9%	-3%	·	3%	?
SMILES	FLuc counter	ELG1 genotoxic	Rab9 promoter act	SMN2 splice up	NPC1 promoter act	ELG1 DNA repair
C=CCN1C(=O)NC(=O)C(Cc2ccc(OC)c(OC)c2)C1=O (stereo not given)	-5%	-5%	-2%	17%	1%	10%
O=[N+]([O-])c1ccc(CNCCc2ccccc2)cc1	2%	-3%	5%	·	-2%	7%
Nc1c(C(=O)NCCc2ccccc2)c2nc3ccccc3nc2n1CCN1CCOCC1	-11%	-13%	-5%	-9%	-1%	?
CCOC(=O)c1sc(=NC(=O)c2ccc(C)c(C)c2)n(C)c1C	?	12µM*	2µM*	-42%	3.2µM*	?
COc1ccc(-c2cc(=O)c3cc(OCC(=O)OC(C)C)ccc3o2)cc1	1.9µM*	·	·	14%	·	·
Nc1c(C(=O)NCCN2CCOCC2)c2nc3ccccc3nc2n1Cc1ccccc1	0%	-4%	-13%	·	-6%	?
CN1C(=O)C(=Cc2ccc(-c3cccc(Cl)c3)o2)C(=O)N(C)C1=O	?	7%	-5%	13%	1%	?
O=c1[nH]c(=S)n(-c2ccc(F)cc2)c(O)c1/C=N/N1CCOCC1	-2%	-1%	-1%	·	0%	9%
Cc1ccc(Sc2ccc(C=C3C(=O)N(C)C(=O)N(C)C3=O)o2)cc1	15µM*	6%	25%	-3%	1%	13%
CCN1C(=O)C(=Cc2ccc(C)s2)C(=O)N(CC)C1=S	?	?	18%	20µM*	?	?
COc1cc(CCN)c(OC)c(OC)c1	·	·	·	-1%[9.22 µM]	·	·
CC1CCN(C(=O)COC(=O)c2cn(C)c3ccccc23)CC1	24µM*	7%	-2%	·	-3%	?
COc1ccccc1N=Nc1ccc(N)c(C)c1	15µM*	?	11%[1.84 µM]	·	26%	?
COc1ccccc1N	·	·	·	-6%	·	·
CN(C)C(=O)Oc1ccc2c(c1)O/C(=C\c1cccc([N+](=O)[O-])c1)C2=O	0%	1%	-4%	·	1%	8%
CCCCOC(=O)c1ccccc1C(=O)OCc1ccccc1	1%	0%	-5%	-50%	-2%	13%
O=C(Nc1ccc2c(c1)OCCO2)c1cccn(Cc2ccccc2)c1=O	11µM*	·	·	·	·	·
COC(=O)C1=C(c2ccc(F)cc2F)C[C@@H]2CC[C@H]1N2C(=O)N1CCCCC1	-1%	-1%	-3%	·	-6%	14%
COCCNC(=O)c1c(N)n(Cc2ccco2)c2nc3ccccc3nc12	-1%	-4%	1%	-15%	3%	13µM*
Nc1c(C(=O)NCCN2CCOCC2)c2nc3ccccc3nc2n1Cc1ccco1	-1%	3%	3%	-11%	-2%	21µM*
COc1ccccc1NC(=O)c1oc2ccccc2c1NC(=O)c1ccccc1C(F)(F)F	11µM*	·	·	-6%	·	·
CCCCn1c(N)c(C(=O)NCCN2CCOCC2)c2nc3ccccc3nc21	2%	-2%	7%	5%	2%	5.8µM*
